Compound activity from PubChem.
hNpr1 antagonist = Natriuretic polypeptide receptor (hNpr1) antagonism - Primary qHTS. Atrial natriuretic peptide receptor 1 (Homo sapiens), P16066. HEK293 hNpr1 GloSensor cGMP, ANP-stimulated luminescence. Potency, µM (top dose mostly 46.3 µM), actives largely listed as inhibitors. 1.6% of 76,000 active. AID 1347048, 2019; calls by dose curve; note: nearly all actives have a fitted effect of over 60% in size
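HEK293 cells stably expressing human Npr1 and cGMP GloSensor pGS-40F, loaded 2 h with 2% GloSensor reagent, given compound 30 min at room temperature. Luminescence read before and 20 min after 0.1 nM hNppA.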
Luciferase inh = Firefly luciferase inhibition profiling of diverse chemical library using quantitative high-throughput screening. Luciferin 4-monooxygenase (Photinus pyralis), P08659. purified P. pyralis luciferase, luminescence, biochemical. Potency, µM (highest dose often 115 µM), actives largely listed as inhibitors. 2.5% of 76,000 active. AID 1347043, 2019; note: nearly all actives have a fitted effect of over 65% in size
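Inhibitors were tested against purified firefly luciferase in a biochemical, low-substrate format (both substrates at 10uM) and luminescence measured with a CCD imager.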
NIH3T3 tox = Cytotoxic Profiling in NIH 3T3 Cell Line of Diverse Libraries Using Quantitative High-Throughput Screening; NIH 3T3 viability, CellTiter-Glo ATP luminescence, 48-72 h; Potency, µM (titrated, usually from 96.7 µM), hits mostly inhibitors; 4.3% of 94,000 active; AID 1345082, 2018; note: nearly all actives have a fitted effect of over 55% in size
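Luminescent ATP readout (CellTiter-Glo, 10 min RT) after 48 or 72 hr compound exposure of NIH 3T3 cells seeded at 400 cells/well in 1536-well format; quantitative HTS.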
HEK cytotox = Cytotoxic Profiling in HEK 293 Cell Line of Diverse Libraries Using Quantitative High-Throughput Screening; Potency, µM (doses to about 115 µM), hits mostly inhibitors; 6.6% of 94,000 active; HEK 293 viability, ATP luminescence (CellTiter-Glo), 48-72 h; note: nearly all actives have a fitted effect of over 60% in size
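Cells seeded first (HEK 293, 250 cells/well), then compound added by pintool. Incubation ran 48 or 72 hr at 37 degree Celsius. CellTiter-Glo was added and luminescence imaged after 10 min at room temperature.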
Npr1 antag conf = Natriuretic polypeptide receptor (hNpr1) antagonism - Confirmation | shares compounds with hNpr1 antagonist | HEK293 hNpr1 cGMP GloSensor luminescence, ANP-stimulated | Potency, µM (titrated, usually from 57.6 µM), usual class: inhibitors | 76% of 1,400 active; calls by dose curve; note: nearly all actives have a fitted effect of over 70% in size
Npr2 selectivity = Natriuretic polypeptide receptor (hNpr2) antagonism - Subtype selectivity assay; HEK293 hNpr2 GloSensor cGMP luminescence, CNP-stimulated; Potency, µM (doses to about 57.6 µM), usual class: inhibitors; 67% of 1,400 active; AID 1347046, 2019; shares compounds with hNpr1 antagonist; calls by dose curve; note: nearly all actives have a fitted effect of over 70% in size
Target sequence (P20594 whole entry, looked up): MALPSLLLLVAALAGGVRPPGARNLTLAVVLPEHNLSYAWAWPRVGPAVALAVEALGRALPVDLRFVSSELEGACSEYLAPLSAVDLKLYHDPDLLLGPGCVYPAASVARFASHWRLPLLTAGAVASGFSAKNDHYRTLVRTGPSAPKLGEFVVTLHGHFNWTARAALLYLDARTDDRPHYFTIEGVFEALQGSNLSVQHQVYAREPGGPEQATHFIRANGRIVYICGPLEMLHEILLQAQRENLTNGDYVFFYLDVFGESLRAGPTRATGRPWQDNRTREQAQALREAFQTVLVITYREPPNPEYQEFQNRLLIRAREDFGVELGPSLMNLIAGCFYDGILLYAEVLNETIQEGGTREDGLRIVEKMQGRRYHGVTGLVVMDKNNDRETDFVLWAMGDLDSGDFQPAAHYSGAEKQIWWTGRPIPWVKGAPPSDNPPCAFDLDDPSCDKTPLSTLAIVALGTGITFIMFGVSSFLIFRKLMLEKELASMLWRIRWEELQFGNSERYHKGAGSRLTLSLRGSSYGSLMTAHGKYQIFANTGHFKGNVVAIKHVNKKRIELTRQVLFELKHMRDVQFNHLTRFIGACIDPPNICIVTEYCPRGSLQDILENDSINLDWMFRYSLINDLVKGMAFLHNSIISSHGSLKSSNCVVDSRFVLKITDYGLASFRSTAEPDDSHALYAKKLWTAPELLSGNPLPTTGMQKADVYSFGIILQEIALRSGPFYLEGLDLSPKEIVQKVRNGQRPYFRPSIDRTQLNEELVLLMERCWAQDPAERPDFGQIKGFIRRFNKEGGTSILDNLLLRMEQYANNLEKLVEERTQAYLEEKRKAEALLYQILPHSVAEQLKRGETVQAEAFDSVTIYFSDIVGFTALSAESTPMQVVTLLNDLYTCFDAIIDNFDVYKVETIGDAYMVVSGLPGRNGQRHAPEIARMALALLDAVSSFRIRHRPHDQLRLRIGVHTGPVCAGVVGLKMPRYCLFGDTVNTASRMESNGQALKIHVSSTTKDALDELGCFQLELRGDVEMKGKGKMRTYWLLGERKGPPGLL
FLuc counter = Natriuretic polypeptide receptor (hNpr1) antagonism - Confirmation firefly luciferase (FLuc) inhibition counterscreen. AID 1347047, 2019. Potency, µM (top dose mostly 57.6 µM), usual class: inhibitors. shares compounds with hNpr1 antagonist. 0.7% of 1,400 active. purified FLuc enzyme, luminescence, Km substrate
GloSensor cGMP = Natriuretic polypeptide receptor (hNpr1) antagonism - Counterscreen GloSensor control cell line | shares compounds with hNpr1 antagonist | HEK293 GloSensor cGMP, SNP-stimulated, luminescence | Potency, µM (series often up to 57.6 µM), actives largely listed as inhibitors | 69% of 1,400 active; calls by dose curve; note: nearly all actives have a fitted effect of over 70% in size
Large screens that a line does not name were inactive (follow-up assays come after a bar, where shown). Rows were chosen to be rich in hits. Some 11% of all compounds tested hit in one or more screens of this group. Unless noted, calls come from the whole dose curve; as a rule, active = well fitted curve in the direction sought with a large enough effect; inconclusive = small, poorly fitted or top-dose-only effect, or another doubt; inactive = no such curve, though single readings can be large; an effect the other way counts as inactive or inconclusive.

O=C(Nc1cccc(F)c1)C1CCN(c2cc(C(F)(F)F)ncn2)CC1	hNpr1 antagonist 11.2µM, NIH3T3 tox inconclusive, HEK cytotox inconclusive | Npr1 antag conf 21.7µM | Npr2 selectivity inconclusive | FLuc counter inactive | GloSensor cGMP 19.3µM
Cc1nn(-c2ccc(C(C)(C)C)cc2)c(C)c1[C@@H]1C=C[C@@H](NC(=O)Nc2ccccc2)C1	NIH3T3 tox inconclusive, HEK cytotox inconclusive
COc1ccc(CN2CCn3c(nn(-c4ccc([N+](=O)[O-])cc4)c3=O)C2)cc1	hNpr1 antagonist 11µM, NIH3T3 tox inconclusive, HEK cytotox inconclusive | Npr1 antag conf 22µM | Npr2 selectivity 22µM | FLuc counter inactive | GloSensor cGMP 22µM
COCc1ccc2c(c1)c(OC(C)(C)C(=O)NC1CC1)nn2CCC(C)C	hNpr1 antagonist inconclusive, NIH3T3 tox inconclusive, HEK cytotox inconclusive
CCOc1ccc(CC(=O)N2CCC(Cc3nc(-c4ccc(OC)cc4)no3)CC2)cc1	hNpr1 antagonist 4.5µM, NIH3T3 tox inconclusive, HEK cytotox inconclusive | Npr1 antag conf 2.7µM | Npr2 selectivity 3.9µM | FLuc counter inactive | GloSensor cGMP 3.4µM
COc1ccc(CNC(=O)C2CCN(C(=O)c3ccc(-c4cncnc4)cc3)CC2)cc1	HEK cytotox inconclusive (no result: hNpr1 antagonist, Luciferase inh)
CC(C)(O)C#Cc1ccc(CN2CCC(CO)(CCCc3ccccc3)CC2)cc1	NIH3T3 tox inconclusive, HEK cytotox inconclusive
COc1ccccc1Cn1c(=O)c(C(=O)N2CCN(C(=O)c3ccccc3F)CC2)nc2cccnc21	none (no result: hNpr1 antagonist, Luciferase inh)
COc1nccc(N2CCC(CC(=O)NCc3ccc(F)c(Cl)c3)CC2)n1	hNpr1 antagonist 11.2µM, NIH3T3 tox inconclusive, HEK cytotox inconclusive | Npr1 antag conf 24.3µM | Npr2 selectivity 21.7µM | FLuc counter inactive | GloSensor cGMP 24.3µM
O=c1c2nc(-c3ccc4c(c3)OCO4)ccc2ncn1-c1ccc(F)cc1F	NIH3T3 tox inconclusive
Cc1cc(=O)n(CC(=O)Nc2ccc(Br)cc2F)c(N(C)Cc2ccccc2)n1	hNpr1 antagonist inconclusive, NIH3T3 tox inconclusive, HEK cytotox inconclusive | Npr1 antag conf 22µM | Npr2 selectivity 19µM | FLuc counter inactive | GloSensor cGMP 19µM
COc1ccccc1-c1cc(C(=O)NCCN2CCOCC2)nn2cnnc12	none (no result: hNpr1 antagonist, Luciferase inh)
O=C(Cc1ccccn1)N1CCCC(C(=O)N2CCC(N3Cc4cccn4C3=O)CC2)C1 (stereo not given)	none (no result: hNpr1 antagonist, Luciferase inh)
COC(=O)[C@@H]1Cc2ncn(Cc3ccc(Cl)cc3)c2CN1C(=O)c1cccs1	NIH3T3 tox inconclusive | Npr1 antag conf inactive | Npr2 selectivity inactive | FLuc counter inactive | GloSensor cGMP inactive
CCOc1ccc(NC(=O)Cn2c(N3CCC(C)CC3)nc(C)cc2=O)cc1	hNpr1 antagonist inconclusive, NIH3T3 tox inconclusive, HEK cytotox inconclusive
CC1=C[C@@H](CNC(=O)c2ccc(C#N)cc2)[C@H](C(C)C)C[C@H]1Cc1nnc(-c2ccncc2)o1	hNpr1 antagonist inconclusive, NIH3T3 tox inconclusive, HEK cytotox inconclusive
Cc1ccccc1-c1cnc2[nH]cc(CC(=O)NCc3ccccc3)c2c1	hNpr1 antagonist 13µM, HEK cytotox inconclusive | Npr1 antag conf 25µM | Npr2 selectivity 25µM | FLuc counter inactive | GloSensor cGMP 14µM
COc1ccccc1CCC(=O)N1CCC2(CC1)N=C(c1cccc(Br)c1)NO2	NIH3T3 tox inconclusive, HEK cytotox inconclusive | Npr1 antag conf inconclusive | Npr2 selectivity inconclusive | FLuc counter inactive | GloSensor cGMP inactive
O=C(NC1CCCCCC1)C1CCc2nnc(C3CC3)n21 (stereo not given)	NIH3T3 tox inconclusive (no result: hNpr1 antagonist, Luciferase inh)
COc1cccc(N2CCN(c3nc(C(=O)NCc4ccncc4)cs3)CC2)c1	hNpr1 antagonist inconclusive, NIH3T3 tox inconclusive, HEK cytotox 35µM | Npr1 antag conf 27µM | Npr2 selectivity 22µM | FLuc counter inactive | GloSensor cGMP 27µM
O=C(CC1CCCC1)N1CCC(Cc2nc(-c3ccc(F)cc3)no2)CC1	hNpr1 antagonist 2.2µM, NIH3T3 tox inconclusive, HEK cytotox inconclusive | Npr1 antag conf 2.2µM | Npr2 selectivity 3.1µM | FLuc counter inactive | GloSensor cGMP 3.1µM
CC(C)(C)c1ccc(C(=O)N2CCC(c3n[nH]c(=O)n3Cc3ccc(F)cc3)CC2)cc1	hNpr1 antagonist 11µM, NIH3T3 tox inconclusive, HEK cytotox inconclusive | Npr1 antag conf 24µM | Npr2 selectivity 22µM | FLuc counter inactive | GloSensor cGMP 22µM
O=C(c1ccc(F)cc1)N1CCC(n2cc(-c3nc(-c4ccccc4)no3)nn2)CC1	hNpr1 antagonist inconclusive, NIH3T3 tox inconclusive, HEK cytotox inconclusive | Npr1 antag conf inconclusive | Npr2 selectivity inconclusive | FLuc counter inactive | GloSensor cGMP 24µM
CCOc1ccc(C(=O)NCCn2cccc2-c2nc(-c3ccccc3)no2)cc1OCC	HEK cytotox inconclusive
COc1ccc(OCC2(C)COc3ccc(C(=O)Nc4ccc(OC)nc4)cc3N2)cc1 (stereo not given)	hNpr1 antagonist 35µM, NIH3T3 tox inconclusive, HEK cytotox 56µM | Npr1 antag conf 35µM | Npr2 selectivity 40µM | FLuc counter inactive | GloSensor cGMP 35µM
COc1ccc(CCCN2C(=O)O[C@@H]3CN(c4cc(OC)ncn4)C[C@@H]32)cc1	hNpr1 antagonist 13µM, NIH3T3 tox inconclusive, HEK cytotox inconclusive | Npr1 antag conf 24µM | Npr2 selectivity 22µM | FLuc counter inactive | GloSensor cGMP 22µM
Brc1ccc(CN2CCC(c3nc4ccncc4[nH]3)C2)cc1 (stereo not given)	hNpr1 antagonist 11µM, NIH3T3 tox inconclusive, HEK cytotox inconclusive | Npr1 antag conf 24µM | Npr2 selectivity 22µM | FLuc counter inactive | GloSensor cGMP inconclusive
O=C(Nc1cccc(-c2ccco2)c1)C1CCN(C(=O)NCc2ccco2)CC1	NIH3T3 tox inconclusive, HEK cytotox inconclusive
CCOc1cc2c(cn1)NCCN(Cc1ccncc1Cl)C2	hNpr1 antagonist 35µM, NIH3T3 tox inconclusive, HEK cytotox inconclusive | Npr1 antag conf 31µM | Npr2 selectivity inconclusive | FLuc counter inactive | GloSensor cGMP 40µM
COC1CCN(C(=O)C(C)(C)Oc2nn(CCOc3ccccc3)c3ccccc23)CC1	hNpr1 antagonist inconclusive, NIH3T3 tox inconclusive, HEK cytotox 89µM | Npr1 antag conf inconclusive | Npr2 selectivity 25µM | FLuc counter inactive | GloSensor cGMP inactive
O=C(N1CCCN(c2cc(-c3ccc(Cl)cc3)[nH]n2)CC1)C1(c2ccccc2)CC1	hNpr1 antagonist inconclusive, NIH3T3 tox 35µM, HEK cytotox 40µM | Npr1 antag conf 19µM | Npr2 selectivity 19µM | FLuc counter inactive | GloSensor cGMP 17µM
